Results reported in PubChem BioAssay AID588683 (Broad Institute, 2011).
Measured potencies and affinities stand elsewhere.

biological target: Kelch-like ECH-associated protein 1 (Homo sapiens) + Nuclear factor erythroid 2-related factor 2 (Homo sapiens) (UniProt Q14145+Q16236); assay: disruptors of Keap1 binding to Nrf2 peptide – biochemical, fluorescence polarization, cherry-picked samples, dose response (AID 588683); conditions: plate reader; series mostly up to 26 µM; activity change, negative = inhibition: at the top concentration;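 note: Kelch domain of Keap1 binding a fluorescein-labelled 9mer Nrf2 peptide; more negative means stronger inhibition of peptide binding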
Sequence (Q14145 whole entry, looked up, the tested form may be a part): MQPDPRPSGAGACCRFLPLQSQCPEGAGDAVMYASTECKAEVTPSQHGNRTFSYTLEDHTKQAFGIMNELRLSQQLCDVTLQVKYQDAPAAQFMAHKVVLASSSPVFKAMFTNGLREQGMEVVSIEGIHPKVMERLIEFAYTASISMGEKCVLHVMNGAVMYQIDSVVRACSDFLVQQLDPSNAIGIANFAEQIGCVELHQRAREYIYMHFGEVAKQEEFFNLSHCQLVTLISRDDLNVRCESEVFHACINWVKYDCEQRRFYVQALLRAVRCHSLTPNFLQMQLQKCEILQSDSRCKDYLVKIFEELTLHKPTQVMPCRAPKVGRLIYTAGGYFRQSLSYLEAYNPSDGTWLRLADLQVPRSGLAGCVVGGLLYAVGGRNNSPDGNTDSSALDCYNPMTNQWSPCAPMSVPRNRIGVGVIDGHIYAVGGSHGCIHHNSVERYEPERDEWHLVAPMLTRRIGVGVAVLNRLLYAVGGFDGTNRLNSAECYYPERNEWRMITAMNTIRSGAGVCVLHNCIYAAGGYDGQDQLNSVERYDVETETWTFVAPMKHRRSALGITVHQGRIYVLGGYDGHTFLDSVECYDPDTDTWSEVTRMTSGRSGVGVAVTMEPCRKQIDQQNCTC
Sequence (Q16236 whole entry, looked up, the tested form may be a part): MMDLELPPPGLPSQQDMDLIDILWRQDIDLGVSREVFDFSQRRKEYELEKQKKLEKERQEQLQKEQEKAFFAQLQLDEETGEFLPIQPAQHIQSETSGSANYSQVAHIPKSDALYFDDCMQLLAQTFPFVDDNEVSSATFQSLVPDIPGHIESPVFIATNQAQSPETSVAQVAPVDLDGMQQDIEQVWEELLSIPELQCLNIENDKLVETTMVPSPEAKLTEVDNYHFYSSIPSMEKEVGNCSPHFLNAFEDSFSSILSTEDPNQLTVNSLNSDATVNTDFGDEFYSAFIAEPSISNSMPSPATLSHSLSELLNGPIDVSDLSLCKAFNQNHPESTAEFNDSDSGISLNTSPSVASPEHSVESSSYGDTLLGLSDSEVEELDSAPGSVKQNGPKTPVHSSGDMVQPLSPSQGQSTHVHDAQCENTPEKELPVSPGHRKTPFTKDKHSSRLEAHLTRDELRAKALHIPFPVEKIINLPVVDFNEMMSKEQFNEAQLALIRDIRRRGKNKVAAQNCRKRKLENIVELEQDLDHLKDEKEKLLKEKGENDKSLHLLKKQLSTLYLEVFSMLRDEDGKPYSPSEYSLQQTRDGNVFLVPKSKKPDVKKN

Activity change, negative = inhibition, inactive:
Cc1ccc(-n2nnnc2SCC(=O)c2c(N)n(C3CC3)c(=O)[nH]c2=O)cc1 3.48%
Cc1cc(NC(=O)CSc2nnc(-c3ccncc3)n2C)n(-c2ccccc2)n1 -2.6%
Cc1cccc(C)c1NC(=O)CSc1nnc(-c2ccco2)c(-c2ccco2)n1 -2.35%
Cc1ccc2cc(CN(CCCO)S(=O)(=O)c3cccc4nsnc34)c(=O)[nH]c2c1C -7.45%
N=c1c(C(=O)NCc2ccc(F)cc2)cc2c(=O)n3ccccc3nc2n1Cc1cccnc1 -11.4%
C=CCn1ccc(=NC=C(C#N)C#N)c2ccccc21 45.1%
CN(CCOc1ccc(CC2SC(=O)NC2=O)cc1)c1ccccn1 (stereo not drawn) -5.31%
CCCCCCOC(=O)C(C#N)c1nc2ccccc2nc1N1CCOCC1 (stereo not drawn) -1.81%
CCc1cc[n+](-c2nc([O-])sc2C=O)cc1 -13.4%
OC(CCN1CCC2(CC1)OCCO2)C(F)(F)F (stereo not drawn) -14%
COc1cc(NC(=O)CSc2nc3cc(C)ccc3cc2C)c(C(=O)O)cc1OC -2.64%
COc1cc2c3nnc(-c4ccc(F)cc4)c-3cn(Cc3ccc(C)cc3)c2cc1OC 207%
Cc1cc(=O)c2c([nH]1)c(C)cc1[nH]c(C)c(C)c12 -9.52%
Cc1cccc(NS(=O)(=O)c2ccc(C)c(C(=O)NCC(c3ccccc3)N(C)C)c2)c1 (stereo not drawn) 11%
C=CCOc1ccc(C=NNc2ccc(S(=O)(=O)Nc3ccccc3C(=O)O)cc2[N+](=O)[O-])cc1OC -0.849%
O=S(=O)([O-])CCC[n+]1c(SCCCS(=O)(=O)O)sc2ccc(Cl)cc21 -4.67%
C=CCn1c(=O)/c(=C\c2ccsc2)s/c1=C(/C#N)C(=O)NCCN1CCOCC1 -4.59%
CCN(CC)C(=O)C1c2ccccc2Oc2ccccc21 -5.67%
COc1ccc(C2=CC(c3ccco3)n3ncnc3N2)cc1 (stereo not drawn) -16.9%
CCOC(=O)c1ccc2ncc(C(=O)OCC)c(NCCN(C)C)c2c1 -6.02%
CCC(C)(C)n1nnnc1C(c1cc2ccc(OC)cc2[nH]c1=O)N1CCc2ccccc2C1 (stereo not drawn) 5.63%
COCCCNc1nc(N)c([N+](=O)[O-])c(Nc2cc(OC)ccc2OC)n1 0.954%
CCCN(CCC)C(=O)C1c2ccccc2Oc2ccccc21 8.47%
Nc1cccc2cc(S(=O)(=O)O)ccc12 -6.55%
Cc1nnsc1C(=O)N1CCN(c2ccc(F)cc2)CC1 -13.3%
CC(C(=O)O)N1C(=O)/C(=C/C=C/c2ccco2)SC1=S (stereo not drawn) 14.5%
O=[N+]([O-])c1ccc(S(=O)(=O)c2ccccc2)nc1 -12.1%
O=C(O)c1cccc(-n2cccc2/C=C2/NC(=O)N(c3ccc(Cl)cc3)C2=O)c1 2.3%
COc1ccc(C2OC34CCCCC3C(C#N)(C#N)C2(C#N)C(=N)O4)cc1 (stereo not drawn) -9.26%
COc1cc2c3nnc(-c4ccc(F)cc4)c-3cn(Cc3ccccc3F)c2cc1OC 129%
CC1Cc2cc(/C=C3/SC(N4CCC(C(N)=O)CC4)=NC3=O)ccc2O1 (stereo not drawn) -0.857%
CCCCCC(=O)N1CCCC1 -2.92%
Cc1ccc(S(=O)(=O)N2CCCCC2)cc1NC(=O)c1ccccc1Cl -12.1%
COC(=O)c1cccc(NC(=O)NC(=O)c2ccc(Cl)cc2)c1 -10%
COCCCN1C(=O)c2ccc(C(=O)Nc3ccc(C)cc3C)cc2C1=O -4.5%
COc1cccc(NC(=O)CN(C)CC(=O)NCc2ccco2)c1 -0.293%
O=C1NC(c2cc(Cl)cc([N+](=O)[O-])c2O)Nc2ccccc21 (stereo not drawn) -16.2%
C=CCOc1ccc(C2OC34CCCCC3C(C#N)(C#N)C2(C#N)C(=N)O4)cc1 (stereo not drawn) -12.7%
